# This is a sample that favours compounds with a hit; in the whole collection about 15% have one here.
# HCMV inh = human cytomegalovirus inhibition. HFF cells, HCMV-luciferase reporter, 72 h; stronger effect = lower value. activity change, negative = inhibition, % at 57.5 µM. actives 4.5% (n = 410,000). AID 1259415; in the data active means activity change below about -60%; inconclusive means no clear call, values can overlap the other calls; inactive means above about -39%; further: on the % scale 0 is the no-effect control and ±100 the full control effect
#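 Two-dose cell screen: HFF monolayers treated with compounds and infected with luciferase-expressing HCMV at 1 PFU/cell, 72 h at 37C, then lysed for luciferase measurement.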
# Sm TGR inh = inhibitors of Schistosoma mansoni thioredoxin glutathione reductase; Q962Y6; purified TGR, DTNB reduction, TNB absorbance 405 nm; Potency, µM (titrated, usually from 114 µM), inactives show at the highest dose activity change, negative = inhibition, usual class: inhibitors; actives 3% (n = 360,000); further: potency means the concentration at half of the fitted maximal effect; on the % scale 0 is the no-effect control and ±100 the full control effect; nearly all actives have a fitted effect of over 60% in size
#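 First, TGR (20 nM dispensed) and NADPH were mixed with compound. Second, a 15 min room-temperature incubation followed. Third, further NADPH and then DTNB were added to start the reaction. Finally, TNB absorbance was monitored kinetically.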
# SARS PLpro yeast = inhibitors of SARS-CoV papain-like protease in yeast; S. cerevisiae expressing SARS-CoV PLpro, growth rescue; Potency, µM (titrated, usually from 32.9 µM), inactives show top-dose activity, positive = growth rescue, actives largely listed as activators; actives 0.19% (n = 330,000); calls by dose curve; further: potency means the concentration at half of the fitted maximal effect; 0% is about no effect; nearly all actives have a fitted effect of over 55% in size
# HCV inh = inhibitors of hepatitis C virus infection. actives 3.4% (n = 340,000). Potency, µM (doses to about 41.8 µM), without a hit: top-dose activity change, negative = inhibition, most hits filed as inhibitors. Huh7.5.1 HCVcc-Cre infection, luciferase reporter, 44 h; further: potency means the concentration at half of the fitted maximal effect; on the % scale 0 is the no-effect control and ±100 the full control effect
#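 Cells seeded at 1,000/well and cultured 4 h, then compounds added followed by HCVcc-Cre virus (~0.5 moi). After 44 h further culture, luciferase substrate was added, plates held 15 min at room temperature, and luminescence read for 15 sec.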
# Pf growth 96h = P. falciparum growth inhibition at 96 hours; Potency, µM (highest dose often 28.7 µM), for the others: at the top dose activity change, negative = inhibition, most hits filed as inhibitors; actives 6.9% (n = 320,000); P. falciparum luciferase reporter growth, 96 h; further: potency means the concentration at half of the fitted maximal effect; on the % scale 0 is the no-effect control and ±100 the full control effect
#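 P. falciparum expressing integrated firefly luciferase, in erythrocytes at 2% hematocrit, 0.05% parasitemia, incubated with compounds 96 h at 37 C, 5% CO2. Growth inhibition read as loss of luminescence; two-generation exposure targets delayed-death apicoplast inhibitors.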
# Pf growth 48h = P. falciparum growth inhibition at 48 hours (one generation); actives 5.9% (n = 310,000); Potency, µM (doses to about 28.7 µM), inactives show top-dose activity change, negative = inhibition, usual class: inhibitors; P. falciparum luciferase growth in erythrocytes, 48 h; further: potency means the concentration at half of the fitted maximal effect; on the % scale 0 is the no-effect control and ±100 the full control effect
#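 Cell-based growth assay: transgenic P. falciparum expressing firefly luciferase, cultured in red cells within RPMI 1640 containing 0.5% w/v Albumax, 24 mM bicarbonate and gentamycin. A drop in luciferase activity indicates inhibition.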
# * hit, by the source's call; ? = inconclusive; . = not tested or not shown; ! = repeats disagree; [ ] = dose if it differs, or a comment. Unless noted, the call rests on the fitted dose curve; in most records, active means well fitted curve in the direction sought with a large enough effect; inconclusive means small, poorly fitted or top-dose-only effect, or another doubt; inactive means no such curve, though single readings can be large; an effect the other way counts as inactive or inconclusive.
SMILES,HCMV inh,Sm TGR inh,SARS PLpro yeast,HCV inh,Pf growth 96h,Pf growth 48h
O=C(Nc1ccc(Cl)cc1Cl)c1cc(S(=O)(=O)NCc2ccc3c(c2)OCO3)ccc1F,?,0.2%,.,.,.,.
CC(C)NC(=O)C1CCN(C(=O)N2CCOc3ccc(Cl)cc32)CC1,4.3,-4.6%,.,.,.,.
COc1ccc(NC(=O)CS(=O)CC(=O)Nc2cccnc2)cc1 (stereo unspecified),20.2,5.0%,-3.3%,8.6%,-1.9%,10.4%
CCOC(=O)C1=CN(CC)S(=O)(=O)NC1c1cccc(OC)c1 (stereo unspecified),-24.6,.,5.0%,22.0%,.,.
COC(=O)[C@@]1(Cc2ccc(OC)cc2)[C@H]2c3cc(C(=O)N4CCCC4)n(CCO)c3C[C@H]2CN1C(=O)c1ccccc1,-12.6,-26.3%,10.2%,1.7%[8.37 µM],4.65µM*,?
COc1cccc(-c2nc(CS(=O)CC(=O)NCc3ccccc3Cl)c(C)o2)c1 (stereo unspecified),20.8,31.6µM*,9.2%,?,-37.0%,.
CN(C)C(CNC(=O)c1ccccc1OCc1ccc(Cl)cc1)c1ccco1 (stereo unspecified),-10.7,5.1%,-6.2%,17.8µM*,?,?
CCc1ccccc1NC(=O)CCC(=O)N1CCN(C(C)=O)CC1,50.1,.,.,.,.,.
O=C(Nc1ccc(N2CCN(C(=O)c3ccc(Cl)cc3)CC2)cc1)c1cccs1,16.8,?,5.5%,11.8%,-29.4%,?
COC(=O)c1c(NC(=O)c2ccc(C)o2)sc2c1CCCCC2,51.6,-6.7%,-19.4%,11.2µM*,49.4%,84.7%
COCCn1c(SCC(=O)N2CC(=O)Nc3ccccc32)nc2ccccc2c1=O,-30.9,-7.4%,3.1%,1.1%,?,?
Cc1cc(C)n2nc(SCCOc3ccccc3)nc2n1,-23.9,16.1%,0.5%,-2.3%,2.5%,89.1%
Cc1cc(=O)n(C(C)Cc2ccccc2)n1C(C)Cc1ccccc1 (stereo unspecified),-28.9,.,.,3.0%,.,.
CC1Sc2ccc(C(=O)Nc3ccccc3OC(F)F)cc2NC1=O (stereo unspecified),29.4,2.9%,-3.1%,-25.7%[8.37 µM],37.1%,24.3%
O=C(COC(=O)c1ccc(F)c(S(=O)(=O)N2CCOCC2)c1)Nc1ccc2[nH]c(=O)[nH]c2c1,2.2,-14.6%,-4.1%,6.9%,-36.4%,-7.3%
O=C(Nc1ccc(C(F)(F)F)cc1)c1ccc(NC(=O)C2CCCO2)cc1 (stereo unspecified),.,3.0%,4.0%,?,?,-17.8%
CCn1c(N)[n+](CC(=O)Nc2ccc(SC(F)F)cc2)c2ccccc21,?,-0.5%,-0.9%,?,2.94µM*,8.28µM*
O=C(O)c1ccc2c3c(ncnc13)-c1ccccc1C2=O,.,50.1µM*,-9.0%,17.1%,36.9%,?
O=C(Cc1ccc(-n2cccc2)cc1)NC1CCCCCC1,-0.1,-0.4%,-15.6%,-1.3%,14.7µM*,-1.8%
Cc1ccc(NC(=O)c2ccccc2F)cc1S(=O)(=O)N1CCCCCC1,?,3.8%,-1.2%,?,?,-12.0%
CCOC(=O)N1CCN(C(=O)C2CCN(Cc3ccc(O)c(OCC)c3)CC2)CC1,-25.5,31.6µM*,0.4%,1.0%,16.3%,-13.0%
O=C(OCc1cc([N+](=O)[O-])cc2c1OCOC2)c1cccnc1SC(F)F,4.9,-4.2%,-1.4%,1µM*,-0.4%,?
CCCN(CCC)CCCNC(=O)Cn1ncc2c3ccccc3n(Cc3ccccc3F)c2c1=O,-23.8,1.6%,.,.,.,.
COc1ccc(N2CCN(c3nc4c(c(=O)n(C)c(=O)n4C)n3Cc3ccccc3)CC2)cc1,3.8,-1.0%,-2.5%,11.2µM*,.,?
O=C(CN1C(=O)CN=C(c2ccccc2)c2ccccc21)NCc1ccco1,-38.6,39.8µM*,0.9%,15.0%,?,27.1%
SMILES,HCMV inh,Sm TGR inh,SARS PLpro yeast,HCV inh,Pf growth 96h,Pf growth 48h
Cn1nc(C(F)(F)F)c(C(=O)Nc2ccc(F)cc2F)c1Sc1ccc(C(F)(F)F)cc1,34.6,0.3%,2.6%,-8.1%,8.28µM*,?
NS(=O)(=O)c1ccccc1,-17.2,8.8%,-0.4%,-11.5%,48.1%,?
CCN(C)c1ccc(/C=N\n2nnnc2N)cc1,61.1,-3.8%,?,-14.8%,2.62µM*,197.3%
COc1ccc(OC)c(C(=O)CN2C(=O)NC(C)(c3ccccc3)C2=O)c1 (stereo unspecified),-60.7*,-0.7%,5.2%,1.5%,0.6%,6.3%
CC1CN=C(c2ccc(Cl)cc2)c2c3ccccc3nn21 (stereo unspecified),26.2,.,.,.,.,.
C/C=C(\C)C(=O)NCCN1C2=NC[C@H](Cc3ccccc3)N2C[C@@H]1Cc1ccc(OC)cc1,10.4,.,.,11.6%,.,.
CC(NC(=O)c1cc(Br)cs1)C1CCCO1 (stereo unspecified),56.1,0.0%,6.8%,-11.9%,13.1µM*,71.0%
O=C(O)c1ccc(N/N=C/c2ccc(-c3ccccc3)cc2)cc1,82.1,-1.8%,-16.0%,?,397.7%,285.5%
COc1ccc(C(=O)N/N=C(\C)c2cccc(NC(=O)c3ccc(F)cc3)c2)c(OC)c1,-60.6*,-10.9%,1.9%,?,-17.1%,0.1%
O=C(NC(=S)Nc1ccc(N2CCOCC2)cc1)c1cccc(Cl)c1Cl,41.3,-28.4%,1.3%,4.2%,43.1%,-5.3%
COc1cccc(OC)c1C(=O)N1CCNCC1,18.9,-24.8%,-1.6%,-3.2%,?,-7.7%
COCC1CCN(C(=O)CC2C(=O)NCCN2Cc2cccc(Oc3ccccc3)c2)CC1 (stereo unspecified),29.6,?,-1.0%,10.8%,0.4%,14.7µM*
COc1ccc(C)cc1NC(=O)c1cc2c(=O)n3ccccc3nc2n1C,?,11.5%,-0.8%,-10.7%,11.0%,-4.6%
O=C(Oc1c(Cl)cc(Cl)c2ccccc12)N1CCCCC1,-24.4,4.1%,-21.3%,?,11.7µM*,.
O=C(CCN1CCCC1)Nc1ccc(Br)cc1,-5.5,-10.3%,-14.6%,?,-14.5%,0.7%
COc1ccc(-c2n[nH]c3c2cnc2ccc(F)cc23)cc1,53.0,2.3%,.,.,.,.
C#CCOc1nc2c(c(=O)n(C)c(=O)n2C)n1Cc1ccccc1,-38.9,-9.7%,-0.6%,12.6µM*,-13.3%,-3.5%
COc1cccc(-c2cn(C[C@H]3CC[C@@H]([C@@H]4CC[C@H](Cn5cc(-c6cccc(OC)c6)nn5)O4)O3)nn2)c1,9.2,-18.0%,-3.4%,-11.1%,7.38µM*,?
CCc1noc(C)c1C(=O)Nc1ccc(C)c(S(=O)(=O)N2CCCCCC2)c1,-37.9,2.9%,9.1%,12.6µM*,?,10.4µM*
CCOc1ccc(-n2cc(-c3ccccc3)c3c(NCc4ccccc4)ncnc32)cc1,11.4,7.6%,.,.,.,.

# Screening results deposited in PubChem by National Center for Advancing Translational Sciences (NCATS).
